Cytotoxicity call data for 51 compounds are collected here from the antibiotic and cytotoxicity screens of Wong et al. (2023).

The campaign covered roughly 39,000 compounds. About 3,300 (8.5%) were called active. The sample as a whole holds a higher share of actives than the screen did.

The test system of the assay is HepG2. The assay can be described thus: cytotoxicity call (relative viability < 0.9). Conditions: 10 µM.
For the compound `Cc1noc(C)c1NC(=O)Nc1ccc2c(c1)C(=O)N([C@H](C)CO)C[C@H](C)[C@@H](CN(C)C(=O)NC1CCCCC1)OCCCC[C@H](C)O2`, the cytotoxicity call was “inactive”.
The entry for `Cc1noc(C)c1S(=O)(=O)Nc1ccc2c(c1)C(=O)N([C@@H](C)CO)C[C@@H](C)[C@@H](CN(C)CC1CCCCC1)OCCCC[C@@H](C)O2` is “inactive”; for `Cc1ccccc1S(=O)(=O)N1C[C@H](O)COC[C@H]2O[C@@H](CC(=O)NCCc3ccccc3)CC[C@@H]21` it is “inactive”.
Regarding `Cc1ccc(S(=O)(=O)N(C)C[C@@H]2Oc3c(NC(=O)c4cnccn4)cccc3C(=O)N([C@@H](C)CO)C[C@@H]2C)cc1`, the cytotoxicity call is “inactive”.
With `CCNC(=O)C[C@H]1CC[C@@H]2[C@H](COC[C@@H](O)CN2C(=O)Nc2c(C)noc2C)O1` the entry was “inactive”; with `O=C(Nc1cccnc1)c1nc2ncccn2n1`, “inactive”.
In the case of `COc1ccc(S(=O)(=O)Nc2ccc3c(c2)C(=O)N([C@@H](C)CO)C[C@H](C)[C@@H](CN(C)S(=O)(=O)c2ccc(Cl)cc2)OCCCC[C@@H](C)O3)cc1`, the cytotoxicity call is “inactive”.
The entry for `Cc1ccc(S(=O)(=O)Nc2ccc3c(c2)C(=O)N([C@@H](C)CO)C[C@H](C)[C@@H](CN(C)S(=O)(=O)c2ccc(Cl)cc2)OCCCC[C@@H](C)O3)cc1` is “inactive”; for `CCS(=O)(=O)N1C[C@]2(CN(C2)C(=O)CN2CCOCC2)c2c(n(c3cc(ccc23)OC)C)[C@H]1CO` it is “inactive”; for `C[C@@H]1CN([C@@H](C)CO)C(=O)c2cc(NS(=O)(=O)c3ccc(F)cc3)ccc2O[C@@H]1CN(C)Cc1ccc(-c2ccccc2)cc1` it is “active”.
Turning to `C[C@H](CO)N1C[C@H](C)[C@H](CN(C)CC2CCCCC2)OCCCC[C@H](C)Oc2ccc(NC(=O)NC3CCCCC3)cc2C1=O`, the cytotoxicity call is “inactive”.
With `O=C(C[C@@H]1CC[C@H](NS(=O)(=O)c2ccc(F)cc2)[C@@H](CO)O1)N1CCC(Cc2ccccc2)CC1` the entry was “inactive”; with `C[C@@H]1CN([C@@H](C)CO)S(=O)(=O)c2ccc(C#C[C@@H](C)O)cc2O[C@H]1CN(C)C(=O)Nc1ccccc1`, “inactive”; with `O=C(OOC(=O)c1ccccc1)c1ccccc1`, “active”.
With `C[C@@H]1CCCCO[C@@H](CN(C)S(=O)(=O)c2cccs2)[C@H](C)CN([C@H](C)CO)C(=O)c2cc(NC(=O)c3ccccc3)ccc2O1` the entry was “active”; with `COc1ccc2c3c(n(c2c1)C)[C@H](CO)N(C[C@]13CCN(CC1)C(=O)c1cccnc1)C(=O)c1cccnc1`, “inactive”.
With `CCC(=O)N1C[C@]2(CN(C2)C(=O)CN2CCOCC2)c2c([nH]c3cc(ccc23)OC)[C@H]1CO`, the cytotoxicity call was “inactive”.
With `COC(=O)C(Cc1ccccc1)NC(=O)C(N)CC(=O)O` (stereo unspecified) the entry was “inactive”; with `COc1ccc(NC(=O)Nc2ccc3c(c2)C(=O)N([C@H](C)CO)C[C@@H](C)[C@@H](CN(C)Cc2ccncc2)OCCCC[C@H](C)O3)cc1`, “inactive”; with `COc1c(OCCCN2CCOCC2)ccc2c1N=C(NC(=O)c1cnc(N)nc1)N1CCN=C21`, “inactive”.
The entry for `CCOC(=O)c1c(CN2CCN(c3ccccc3)CC2)n(-c2ccccc2)c2cc(Br)c(O)cc12` is “inactive”; for `CN1CCN(C(=O)C[C@H]2CC[C@H]3[C@@H](COC[C@H](O)CN3C(=O)Nc3ccc4c(c3)OCO4)O2)CC1` it is “inactive”; for `C[C@H]1CN([C@@H](C)CO)C(=O)c2cccc(NC(=O)Nc3cccc4ccccc34)c2O[C@H]1CN(C)Cc1ccc(Oc2ccccc2)cc1` it is “active”.
With `C[C@@H]1CCCCO[C@H](CN(C)S(=O)(=O)c2ccc(Cl)cc2)[C@H](C)CN([C@H](C)CO)C(=O)c2cc(NC(=O)C3CCCCC3)ccc2O1` the entry was “active”.
For the compound `C[C@@H]1CN([C@H](C)CO)C(=O)c2cc(NS(=O)(=O)c3cn(C)cn3)ccc2O[C@@H]1CN(C)C(=O)Nc1ccccc1`, the cytotoxicity call is “inactive”.
In the case of `CO[C@@H]1CN(C)C(=O)c2ccc(NS(C)(=O)=O)cc2OC[C@@H](C)N(C(=O)CN(C)C)C[C@@H]1C`, the cytotoxicity call was “inactive”.
The entry for `C[C@@H]1CN([C@H](C)CO)C(=O)c2cc(NC(=O)CCCN(C)C)ccc2O[C@@H](C)CCCCO[C@@H]1CN(C)S(C)(=O)=O` is “inactive”; for `COC(=O)C[C@@H]1CC[C@@H]2[C@H](COC[C@@H](O)CN2S(=O)(=O)c2cn(C)cn2)O1` it is “inactive”; for `C[C@@H]1CN([C@H](C)CO)C(=O)c2cccc(NC(=O)Nc3ccc(C(F)(F)F)cc3)c2O[C@@H]1CN(C)C(=O)Nc1ccc2c(c1)OCO2` it is “inactive”.
The entry for `C[C@@H]1CN([C@H](C)CO)C(=O)c2cc(NS(=O)(=O)c3cccs3)ccc2O[C@@H]1CN(C)C(=O)Nc1cccc2ccccc12` is “inactive”.
With `O=C(O)c1cc(O)c2c(c1)C(C1c3cc(C(=O)O)cc(O)c3C(=O)c3c(OC4OC(CO)C(O)C(O)C4O)cccc31)c1cccc(OC3OC(CO)C(O)C(O)C3O)c1C2=O` (stereo unspecified) the entry was “active”.
Regarding `COc1cc(C=Cc2ccc(O)cc2)cc(OC)c1`, the cytotoxicity call was “active”.
With `COc1cccc(NC(=O)N(C)C[C@@H]2Oc3ncc(C#Cc4ccncc4)cc3C(=O)N([C@@H](C)CO)C[C@H]2C)c1`, the cytotoxicity call was “inactive”.
Consider `COc1cccc(CN(C)C[C@@H]2OCc3ccccc3-c3c(n(C)c4ccccc34)C(=O)N([C@H](C)CO)C[C@@H]2C)c1`, for which the cytotoxicity call is “inactive”.
The entry for `Cc1noc(C)c1NC(=O)Nc1ccc2c(c1)C(=O)N([C@H](C)CO)C[C@H](C)[C@@H](CN(C)S(C)(=O)=O)O2` is “inactive”; for `C[C@H](CO)N1C[C@H](C)[C@H](CN(C)C(=O)C2CCOCC2)Oc2cc(C#Cc3ccncc3)ccc2S1(=O)=O` it is “inactive”; for `O=C(c1ccc(Cl)cc1)n1c2ccccc2c2ccccc21` it is “active”.
Take `CC(=O)O[C@H]1[C@H](Oc2cc(O)cc(O)c2C(=O)c2cc(O)cc(O)c2)O[C@H](CO)[C@@H](OC(=O)c2ccccc2)[C@@H]1O`: the cytotoxicity call is “inactive”.
The entry for `Cc1c(-c2ccccc2)n(C[C@@H](O)CN)c2ccccc12` is “active”; for `CCN1[C@H](C(=O)NCCc2cn(C)cn2)[C@@H](CO)[C@@H]2Cn3c(ccc(-c4ccncc4)c3=O)[C@@H]21` it is “inactive”.
The entry for `C[C@H](CO)N1C[C@H](C)[C@H](CN(C)Cc2ccc(Oc3ccccc3)cc2)Oc2ccc(NS(=O)(=O)c3ccccc3)cc2C1=O` is “inactive”.
The entry for `CS(=O)(=O)CS(=O)(=O)C1=C(N2CCOCC2)C2CCN1CC2` is “inactive”.
With `C[C@@H]1CCCCO[C@H](CN(C)CC2CCCCC2)[C@@H](C)CN([C@H](C)CO)C(=O)c2cc(NC(=O)NC3CCCCC3)ccc2O1`, the cytotoxicity call was “inactive”.
With `C[C@@H]1CCCCO[C@@H](CN(C)S(=O)(=O)c2ccc(F)cc2)[C@H](C)CN([C@@H](C)CO)C(=O)c2cc(NC(=O)NC3CCCCC3)ccc2O1` the entry was “inactive”; with `COCC(=O)Nc1ccc2c(c1)C(=O)N(C)C[C@@H](OC)[C@H](C)CN(Cc1ccccc1OC)[C@H](C)CO2`, “inactive”; with `C[C@@H]1CCCCO[C@H](CN(C)C(=O)Nc2cccc3ccccc23)[C@@H](C)CN([C@@H](C)CO)C(=O)c2cc(NC(=O)Cc3ccccc3)ccc2O1`, “inactive”.
The entry for `CCCNc1nc(Nc2ccc(C#N)cc2)ncc1C#CCCCNC(=O)[C@H](C)N(C)C(=O)/C=C/CN(C)C` is “active”; for `CN(CCOc1ccc(CC2SC(=O)NC2=O)cc1)c1ccccn1.O=C(O)C=CC(=O)O` (stereo unspecified) it is “active”; for `C[C@H]1CN([C@@H](C)CO)C(=O)c2cc(NC(=O)CCC(F)(F)F)ccc2O[C@H]1CN(C)Cc1ccc(-c2ccccc2)cc1` it is “inactive”.
As to `COc1cc(C(=O)OCCN2CCN(CCOC(=O)c3cc(OC)c(OC)c(OC)c3)CC2)cc(OC)c1OC`, the cytotoxicity call is “inactive”.
As for `C[C@@H]1CN([C@H](C)CO)C(=O)Cc2cc(NC(=O)Nc3ccc(F)cc3)ccc2O[C@@H]1CN(C)CC1CCCCC1`, the cytotoxicity call is “active”.
